GIRK2 act: GIRK2 channel activators by thallium flux; HEK293 GIRK2/NPY4 cells, thallium flux fluorescence; 34,000 tested, under 10 active; activation (% efficacy), % for hits at 37.5 µM;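 active means primary screen hit, no activity in plain HEK293 cells, and in GIRK2-only cells above 5% efficacy rising with concentration; inactive means the rest, including fluorescent compounds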;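 further: efficacy is normalized control-subtracted fluorescence 15 s after thallium addition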
AMPAR-TARP mod: GluA2-stargazin AMPA receptor complex modulation | O88602+P19491 | AID 1259245 | calls only at 30 µM | HEK293 GluA2+stargazin, membrane potential dye (FDSS), glutamate EC50; hits were called plate by plate, in both directions | actives 3.5% (n = 40,000);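 active means any of four per-well response measures lying three or more SD from its plate-wide compound average, in either direction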
* hit, by the source's call; i = inactive; . = not tested or not shown; + = active, no number; ! = not confirmed by another sample. Shown is part of a subset that was picked to be rich in hits.

SMILES | GIRK2 act | AMPAR-TARP mod
CN1CCc2c(sc(NC(=O)c3ccc(Cl)cc3)c2-c2nc3ccccc3s2)C1 | . | i
NS(=O)(=O)c1ccc(NC(=O)c2ccc(S(=O)(=O)N3CCCC3)o2)cc1 | i | i
CSc1ccccc1NC(=O)CCc1csc(NC(=O)c2ccco2)n1 | i | i
CN(C)CCN(C(=O)c1ccn(C)n1)c1nc2ccc(Cl)cc2s1 | i | +
Cc1cccc(NC2SC(=O)N(C(C)C)C2=O)c1 (stereo not given) | i | i
COc1ccc(-c2nnc3ccc(OCCNC(=O)NCc4ccccc4)nn23)cc1 | i | +
O=C(CCCS(=O)(=O)c1ccccc1)Nc1nc2ccc([N+](=O)[O-])cc2s1 | i | +
O=C(Nc1ccc(-n2cnnn2)cc1)C1COCC(=O)N1Cc1ccccc1 (stereo not given) | i | i
O=S(=O)(NCCC(O)c1cccs1)c1cccc(C(F)(F)F)c1 (stereo not given) | i | i
COC(=O)c1ccccc1NC(=O)CC1Nc2cccc3cccc(c23)NC1=O (stereo not given) | . | i
CC(C)N1CCc2c(sc(NC(=O)Cc3ccccc3)c2-c2nc3ccccc3s2)C1 | . | i
Cc1cc(N2CCCCC2)nc(N2CCN(C(=O)c3ccccc3)CC2)n1 | . | +
Cn1c(=O)c2cc(C(=O)NCc3ccccc3)sc2n(C)c1=O | i | i
CCOc1ccc(NC(=O)CSc2nc3ccsc3c(=O)n2Cc2ccc3c(c2)OCO3)cc1 | i | i
O=C(Nc1cccc(C(F)(F)F)c1)c1ccc(S(=O)(=O)N2CCCC2)o1 | i | i
O=C(CCn1cnc2c(cnn2-c2ccc(F)cc2)c1=O)NCc1c(F)cccc1F | i | .
COc1cc(/C=C/C(=O)N2CCCCCC2)ccc1OCc1ccccc1 | i | i
Cc1n[nH]c(C)c1S(=O)(=O)Nc1ccc2c(c1)N(C(=O)c1ccco1)CC2 | i | i
CCc1ccc(OCCCn2c(CNC(=O)c3ccco3)nc3ccccc32)cc1 | i | .
CCOc1ccc(-n2nnnc2SC(C)C(=O)Nc2cccc(OC)c2)cc1 (stereo not given) | . | +
CN1C(=O)NC2(CCN(S(=O)(=O)c3ccc(OC(F)(F)F)cc3)CC2)C1=O | . | i
CC(c1ccccc1)n1c(N2CCCCCC2)nc2c1c(=O)n(C)c(=O)n2C (stereo not given) | i | +
Cc1nnsc1C(=O)Nc1ccc2c(c1)CC(=O)N2C | i | +
CCc1nc2sc(C(c3ccc(Br)cc3)N3CCN(CC)CC3)c(O)n2n1 (stereo not given) | i | i
COc1ccc(OC)c(S(=O)(=O)Nc2ccc3c(c2)N(S(=O)(=O)c2cccs2)CCC3)c1 | i | +
SMILES | GIRK2 act | AMPAR-TARP mod
Cc1ccc(S(=O)(=O)N2CCCc3ccc(NS(=O)(=O)c4ccc(F)cc4)cc32)cc1 | i | +
O=C(NCCCn1nc(-c2ccccc2)ccc1=O)Nc1ccc(C(F)(F)F)cc1 | i | i
O=C(NCC1CCN(C(=O)c2ccccc2F)CC1)c1ccc2nsnc2c1 | i | i
COc1ccc(CCS(=O)(=O)NCC2CCN(c3ncccn3)CC2)cc1 | i | i
O=C(c1ccccc1C(F)(F)F)N1CCC(Cn2cccn2)CC1 | i | +
O=C(NCC1CCN(c2ccccn2)CC1)c1cccc(C(F)(F)F)c1 | i | .
Cc1ccc([N+](=O)[O-])cc1NC(=O)c1ccc(=O)n(Cc2ccccc2)c1 | i | i
Cc1ccccc1-c1ccc(N2CCC(C(=O)NCc3ccco3)CC2)nn1 | i | +
CCN(CC)CCSc1ccc(-c2ccccc2)nn1 | . | i
O=C(NCC(O)(c1ccccc1)C(F)(F)F)c1cccc(C(F)(F)F)c1 (stereo not given) | i | +
CCc1cccc(C)c1NC(=O)Cn1ccc2ccn(Cc3ccccc3)c2c1=O | i | .
O=C(CSc1ccc(NC(=O)c2ccco2)nn1)NCc1ccccc1Cl | i | +
Cc1cc(C(=O)N(Cc2ccccn2)c2nc3c(Cl)cccc3s2)on1 | i | i
COc1ccc(C)cc1NC(=O)c1cc2c(=O)n3cc(C)ccc3nc2n1Cc1ccccc1 | i | +
COC(=O)c1ccc(C(=O)NCC(c2ccccc2Cl)N(C)C)cc1 (stereo not given) | i | i
COc1ccc(-n2nnnc2SCCC(=O)Nc2nccs2)cc1 | i | i
COc1cc(C)c(C)cc1S(=O)(=O)Nc1cccc(C(=O)O)c1 | i | i
Cc1cccc(NC(=O)Cn2cccc(-c3nc(-c4ccc(Br)cc4)no3)c2=O)c1 | i | i
Cc1cccc(CN(c2ccc3c(c2)OCO3)S(=O)(=O)c2ccc3nncn3c2)c1 | i | +
Cc1nnc(NC(=O)c2ccc(S(=O)(=O)Nc3ccc(OC(F)(F)F)cc3)o2)s1 | i | i
CN1C(=O)Cc2cc(NS(=O)(=O)C3CCCCC3)ccc21 | i | i
O=C(Nc1ccc2c(c1)OCO2)c1ccc(N2CCCCS2(=O)=O)cc1 | i | i
O=C(CCCCn1c(=O)[nH]c2ccccc2c1=O)N1CCN(c2ccc(F)cc2)CC1 | . | i
COc1ccc(OC)c(NC(=O)/C(C#N)=C/c2ccc(C(C)C)cc2)c1 | i | i
Cc1nc(N2CCN(CCO)CC2)nc(Nc2ccc(F)cc2)c1[N+](=O)[O-] | i | +
SMILES | GIRK2 act | AMPAR-TARP mod
CCCCc1ccc(NC(=O)CNC(=O)c2cn(C)nc2OC)cc1 | i | i
CN1CCN(C(=O)C(=O)Nc2c3c(nn2-c2cccc(Cl)c2)CSC3)CC1 | i | i
Cc1ccc(-c2ccc(S(=O)(=O)N3CCCCC3C)cc2)cc1 (stereo not given) | . | i
O=C1CC(c2nc3ccccc3n2Cc2ccc(F)cc2)CN1Cc1ccccc1 (stereo not given) | . | +
O=C(CSc1nc(=O)n(CC2CCCO2)c2c1CCCC2)NCc1ccc(F)cc1 (stereo not given) | i | i
O=C(C1=COCCO1)N(CCN1CCOCC1)c1nc2c(F)cccc2s1 | i | +
Cc1ccc(Cl)cc1N1CCN(C(=O)C2CC(=O)c3ccccc32)CC1 (stereo not given) | i | +
COc1cc(NC(=O)c2ccc(C)c(C)c2)ccc1NC(=O)c1ccccc1Cl | . | i
COC(=O)c1sccc1S(=O)(=O)N(CC(=O)Nc1ccccc1OC)c1ccc(Cl)cc1 | . | +
Cc1ccc(NC(=O)Cn2c(=O)n(C3CC3)c(=O)c3nscc32)c(C)c1 | i | i
O=C(NCC1CCN(Cc2ccco2)CC1)c1cccs1 | i | .
Cn1cccc1C(CNC(=O)C1CCN(S(C)(=O)=O)CC1)N1CCCC1 (stereo not given) | i | +
CN(C)C(CNC(=O)C1(c2ccc(Cl)cc2)CCCC1)c1ccsc1 (stereo not given) | i | +
CCOC(=O)C(C)Sc1nnc(N2CCN(c3ccc(F)cc3)CC2)s1 (stereo not given) | i | i
CCCCSc1ccnc2c1c(=O)n(C)c(=O)n2C | . | +
CCOC(=O)CCC(=O)Nc1ccc(C)c(N2CCCCC2=O)c1 | i | i
Cc1nc(NCC2CCCO2)nc(NC2CCCCC2)c1[N+](=O)[O-] (stereo not given) | i | +
CC(C)c1ccc(NC(=O)CSC2=NC(C)(C)Nc3ccccc32)cc1 | i | i
O=C(CSc1nc(=O)n(CCO)c2c1CCC2)NCc1ccc2c(c1)OCO2 | i | i
COc1ccccc1-c1csc(/C(C#N)=C2\C=CC=CN2C)n1 | i | +
CC1CN(c2ncnc3c2cnn3CCNC(=O)Cn2cnc3ccccc32)CC(C)O1 (stereo not given) | . | i
